The assay addresses T1, Aspartate--tRNA(Asp/Asn) ligase (Mycobacterium tuberculosis (strain ATCC 25618 / H37Rv)) (UniProt P9WFW3).
T1 sequence (whole entry): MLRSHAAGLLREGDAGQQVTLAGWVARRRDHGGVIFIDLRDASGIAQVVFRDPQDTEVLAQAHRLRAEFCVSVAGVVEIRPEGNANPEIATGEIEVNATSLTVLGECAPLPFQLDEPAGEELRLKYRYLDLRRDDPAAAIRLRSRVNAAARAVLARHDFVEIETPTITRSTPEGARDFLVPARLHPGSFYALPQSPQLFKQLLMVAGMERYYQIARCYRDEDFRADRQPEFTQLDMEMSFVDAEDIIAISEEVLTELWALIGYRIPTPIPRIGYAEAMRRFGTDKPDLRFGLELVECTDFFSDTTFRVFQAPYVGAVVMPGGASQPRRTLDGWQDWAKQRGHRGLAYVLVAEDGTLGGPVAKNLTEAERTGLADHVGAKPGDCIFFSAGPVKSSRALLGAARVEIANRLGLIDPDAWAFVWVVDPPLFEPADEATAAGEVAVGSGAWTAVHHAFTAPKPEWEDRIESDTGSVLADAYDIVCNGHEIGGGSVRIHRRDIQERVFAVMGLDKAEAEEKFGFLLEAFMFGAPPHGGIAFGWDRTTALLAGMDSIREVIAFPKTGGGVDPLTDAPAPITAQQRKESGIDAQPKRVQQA
Nature of the assay: Assay for Asp RNA synthetase-1 from Mycobacterium tuberculosis. The assay is classed as functional. Details: scale not given: in the data most compounds retested in dose-response had high values. The following applies: 30 µM.
Take `O=C(c1cc(C2CC2)on1)N1CCCC(n2cncn2)C1` (stereo not given): the Percent Effect is -0.789%.

With `O=C(CN1CCCS1(=O)=O)NCCOc1ccc2c(c1)CCC2`, the Percent Effect was -5.23%.

In the case of `Cn1cc(CN2CCC3(CC(=O)N(c4ccc5c(c4)OCO5)C3)C2)cn1` (stereo not given), the Percent Effect is 2.85%.

With `CN(C)c1cc(CNC(=O)Nc2ccc(S(C)(=O)=O)nc2)ccn1`, the Percent Effect was -1.23%.

For `O=C(NCc1cccnc1)C1=NN(c2ccccc2)C(=O)CN1`, the Percent Effect came to 14.8%.

In the case of `O=C(NCCCn1nc2ccccn2c1=O)NC1CCC(O)CC1` (stereo not given), the Percent Effect stood at 4.86%.

Consider `CCNC(=O)CCN1CCC(c2cc(N3CCOCC3)nc(C)n2)CC1`, for which the Percent Effect was -4.4%.

For `O=C(NCCO)Nc1cccc(Cl)c1SC(F)F`, the Percent Effect stood at 0.334%.

For `Fc1cnc(N2CCn3cc(CNc4ccccn4)nc3C2)nc1`, the Percent Effect came to 1.02%.

In the case of `O=C(c1cccc(F)c1)N1CCN2C[C@H](OCc3cccnc3)C[C@H]2C1`, the Percent Effect is -1.22%.

Regarding `O=C(c1cnc(-c2ccco2)s1)N1CCCC1Cn1cccn1` (stereo not given), the Percent Effect is -5.14%.

For the compound `Cc1ccc(CN2CC[C@H]3OCC[C@@H](c4nc(C)no4)[C@H]3C2)cc1`, the Percent Effect was -5.18%.

For `NC(=O)c1ccc(OCC(=O)N2CCCC(n3cccn3)C2)cc1` (stereo not given), the Percent Effect is -4.7%.

For the compound `Cc1noc(C)c1CC(=O)OCC(=O)N1CCc2sccc2C1`, the Percent Effect is 6.42%.

For the compound `COc1ccc(CCC(=O)Nc2cccnc2N2CCCC2)cc1Br`, the Percent Effect is -3.21%.

Regarding `COCc1ccccc1CNc1cc(N2CCCC2CO)ncn1` (stereo not given), the Percent Effect was -1.49%.

As to `COc1ccc(OCCNCCn2cccn2)cc1`, the Percent Effect stood at 1.29%.

As for `Cc1cncc(C2CCCN(Cc3cccn3C)C2)n1` (stereo not given), the Percent Effect was 0.162%.

Turning to `O=C(NCc1ccco1)[C@H]1C[C@H]2OCC[C@H]2N(C(=O)c2ccncc2)C1`, the Percent Effect turned out to be 4.89%.

For `CC1CN(C)c2ccccc2CN1C(=O)c1ccncc1` (stereo not given), the Percent Effect came out at 6.3%.

(Values after ChEMBL document CHEMBL3988442, “University of Dundee, Small-Polar-MMV Screening Library” (2021).)
